Data: PubChem BioAssay AID504850 (National Center for Advancing Translational Sciences (NCATS), 2011)
Hit rate of the full screen: of about 2,300 compounds, about 1,200 (52%) were called active. Inconclusive results (about 34%) are left out. Calls come from the whole dose curve; as a rule, active = well fitted inhibition curve with a large enough effect; inconclusive = small, poorly fitted or top-dose-only effect, or effect the other way; inactive = no such curve, though single readings can be large or run the other way. The set was probably picked from earlier hits. The list shows a part of the results.

Experiment: Confirmation screen for delayed death inhibitors of the malarial parasite plastid, 48 hour incubation; note: nearly all actives have a fitted effect of over 65% in size
Settings: P. falciparum-infected erythrocytes, luciferase growth; series mostly up to 28.7 µM
How it was run: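 Single-generation (48 h, 37 C) exposure of integrated firefly luciferase-reporter P. falciparum in red cells, 0.1% parasitemia at 2% hematocrit, Albumax-supplemented RPMI. Falling luciferase signal marks parasite growth inhibition.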
Potency is the fitted concentration of half-maximal effect.

Row | SMILES | Potency
1 | COc1cc2cc(CN(Cc3cccs3)C(=S)Nc3ccc(C)cc3)c(=O)[nH]c2cc1OC | 10 µM (active)
2 | C#CCn1c(S(=O)(=O)Cc2ccc(C)cc2)nc(-c2ccccc2)c1-c1ccccc1 | 12.6 µM (active)
3 | COc1ccccc1-c1cc(C(=O)N/N=C/c2cccs2)c2ccccc2n1 | 5.62 µM (active)
4 | CC(C)c1ccc(/C=C/C(=O)NC(=S)NN2CCOCC2)cc1 | inactive
5 | Cc1cc(C)n(CC(O)COc2ccccc2)n1 (stereo not given) | 2 µM (active)
6 | COc1ccc(C2CC(=O)C3=C(C2)Nc2ccccc2NC3c2coc3ccccc3c2=O)cc1OC (stereo not given) | 1.26 µM (active)
7 | Cc1ccc(-c2nn(C(C)(C)C)c3ncnc(N)c23)cc1 | 5.62 µM (active)
8 | COCCn1c(C)cc(C(=O)CSc2cc(C)c3ccc(OC)cc3n2)c1C | 12.6 µM (active)
9 | CC1CCCCC1NC(=O)/C(C#N)=C/C=C/c1ccccc1[N+](=O)[O-] (stereo not given) | 5.01 µM (active)
10 | CCc1nc(SCC(=O)Nc2ccccc2OC)c2c(C)c(C)sc2n1 | 12.6 µM (active)
11 | Cc1ccc(Cl)cc1Nc1nc(-c2sc(NC(=O)C(C)(C)C)nc2C)cs1 | 5.01 µM (active)
12 | Cc1cccc(NC(=S)/N=C(\N)Nc2nc(C)c3ccccc3n2)c1 | 12.6 µM (active)
13 | COc1ccc(CNCc2ccc3ccccc3c2)c(OC)c1 | 11.2 µM (active)
14 | O=C(Nc1ccc(N2CCN(C(=O)c3ccco3)CC2)cc1)c1ccc(F)cc1 | 11.2 µM (active)
15 | CCCCN(CCCNC(=O)c1ccc(CS(=O)(=O)c2ccc(OC)cc2)o1)Cc1ccccc1 | 12.6 µM (active)
16 | O=C(Nc1c2c(nn1-c1ccc([N+](=O)[O-])cc1)CS(=O)(=O)C2)c1cccs1 | inactive
17 | O=C(Oc1nsnc1N1CCCCC1)N1CCOCC1 | 12.6 µM (active)
18 | COc1ccc(S(=O)(=O)N2CCCN(S(=O)(=O)c3ccc(OC)c(C)c3)CC2)cc1C | 14.1 µM (active)
19 | CCOc1ccc(S(=O)(=O)N2CCCC(C(=O)NC3CC3)C2)cc1Cl (stereo not given) | 12.6 µM (active)
20 | Cn1c2ccccc2c(=O)c2ccc(C#Cc3ccc(N)cc3)cc21 | 12.6 µM (active)
21 | CCN(CC)S(=O)(=O)c1ccc(N2CCOCC2)c(NC(=O)C2CSC3(C)CCC(=O)N23)c1 (stereo not given) | 14.1 µM (active)
22 | O=[N+]([O-])/C=C\c1ccc(N2CCCC2)c(F)c1 | inactive

Row | SMILES | Potency
23 | COc1cccc(/C=C2\SC(N3CCCC(C)C3)=NC2=O)c1OC (stereo not given) | 12.6 µM (active)
24 | CC1(C)CC(=O)C=C(NC2=CC3OC(c4ccccc4)OCC3OC2=O)C1 (stereo not given) | inactive
25 | CCOC(=O)[C@H]1[C@H]2COc3cc(OC)ccc3[C@@H]2N2C(=O)N(c3ccc(Cl)cc3)C(=O)[C@@]12C | 12.6 µM (active)
26 | Cc1ccc(-c2cc(NC(=O)CCl)n(-c3ccccc3)n2)cc1 | 10 µM (active)
27 | O=C(CCl)Nc1ccc(S(=O)(=O)Nc2nccs2)cc1 | 2.24 µM (active)
28 | COC(=O)[C@@H]1C[C@]2(OC(=O)c3ccccc3)C=CC(=O)C[C@@H]2N1C(=O)OCc1ccccc1 | 14.1 µM (active)
29 | COCCNCC(=O)NC12CC3CC(CC(C3)C1)C2 | inactive
30 | Clc1cccc(CN2CCc3c([nH]c4ccccc34)C2)c1 | 12.6 µM (active)
31 | Cc1ccc(C)c(SCc2noc(C(=O)NC(C)C)c2C(=O)O)c1 | inactive
32 | CCN1C(=O)[C@@H]2[C@@H](c3ccc(SC4CCCCC4)c(OC)c3)N3CCC[C@@]3(C(=O)OC)[C@@H]2C1=O | 5.01 µM (active)
33 | CC(=O)Oc1ccc(-c2csc(Nc3cccnc3)n2)cc1 | inactive
34 | CSc1ccccc1OCc1cc(C(=O)NCCCn2nc(C)cc2C)no1 | 15.8 µM (active)
35 | CCC1CCCCN1CCCNC(=O)CNC(=O)c1nn(-c2ccc(OC)c(Cl)c2)c(=O)c2ccccc12 (stereo not given) | 11.2 µM (active)
36 | CCCCCCn1ccc(=N)cc1 | 7.08 µM (active)
37 | CCOc1ccc(-c2cc(C(=O)N/N=C(\C)c3cccnc3)c3ccccc3n2)c(OCC)c1 | 14.1 µM (active)
38 | CCCCCCCCCC[n+]1cccc2c3ccccc3ccc21 | 0.891 µM (active)
39 | O=c1[nH]c(C2CCN(S(=O)(=O)c3cccc([N+](=O)[O-])c3)CC2)nc2c1nnn2Cc1ccccc1 | 10 µM (active)
40 | Cn1c(=O)oc2cc(S(=O)(=O)NCCC(=O)NCc3ccc(F)cc3)ccc21 | 15.8 µM (active)
41 | COc1ccc(-c2nc3c(c(=O)c4ccccc4n3C)c(=O)n2Cc2ccccc2)cc1 | 10 µM (active)
42 | COC(=O)CSc1nc2c(c(-c3ccco3)c1C#N)CCCC2 | 12.6 µM (active)
43 | O=C(C[C@@H]1C/C=C\CC[C@@H](Cc2ccc(F)cc2)C(=O)OC[C@@H]2CCCN2C1=O)NCCO | 12.6 µM (active)
44 | CCN(CC)Cc1cc2[nH]c3c4ccc(Cl)cc4ncc3c2cc1OC | 0.178 µM (active)

Row | SMILES | Potency
45 | Cc1ccccc1NC(=O)CCCn1nc(C)c2c(C)n(-c3ccccc3)nc2c1=O | 10 µM (active)
46 | O=C(c1cc(COc2cccc(C(F)(F)F)c2)on1)N1CCC(Oc2cccnc2)CC1 | 12.6 µM (active)
47 | CCn1c2ccccc2c2cc(Nc3cc(C)nc4ncnn34)ccc21 | 0.251 µM (active)
48 | CC(C)(C)c1nc(SCC(=O)Nc2ccc(N3CCOCC3)cc2)c2ccccc2n1 | 11.2 µM (active)
49 | Cc1c(OC(C)C(=O)N2C[C@H]3C[C@@H](C2)c2cccc(=O)n2C3)ccc2c3c(c(=O)oc12)CCC3 (stereo not given in full) | 12.6 µM (active)
50 | Cc1cccc(NC(=O)C(C)Sc2nc3ccccc3c(=O)n2CCCN2CCOCC2)c1 (stereo not given) | 12.6 µM (active)
51 | Cc1ccc(-c2nc(-c3cccnc3)sc2CC(=O)Nc2ccc(C)c(Cl)c2)cc1 | 4.47 µM (active)
52 | OC(c1cc(-c2ccc(Cl)cc2)nc2ccccc12)C1CCCCN1 (stereo not given) | 0.282 µM (active)
53 | N#Cc1cc(Oc2cccc3cccnc23)c(-n2nnc3ccccc32)cc1C#N | 5.01 µM (active)
54 | O=c1cc(CSc2ccc(Cl)cc2)nc(-c2ccccn2)[nH]1 | 5.01 µM (active)
55 | Cc1c(Cl)cccc1NC(CC(=O)c1ccccc1)C(=O)O (stereo not given) | inactive
56 | O=C(COC(=O)c1ccc(O)cc1O)Nc1ccc2ccccc2c1 | inactive
57 | COc1ccc(Cl)cc1NC(=O)C1Cc2cc(S(=O)(=O)N3CCCC3)ccc2N1C(C)=O (stereo not given) | 11.2 µM (active)
58 | O=C(N[C@@H](Cc1ccccc1)C(=O)CCl)OCc1ccccc1 | inactive
59 | Cc1onc(-c2c(Cl)cccc2Cl)c1C(=O)Nc1nc(C(C)(C)C)cs1 | 11.2 µM (active)
60 | Cc1ccc(Nc2cc(C)nc3ccc(C)cc23)cc1 | 10 µM (active)
61 | Cc1ccc(OCC(=O)NNc2c3ccccc3nc3ccccc23)cc1 | 10 µM (active)
62 | COc1ccc(-c2cc(-c3ccccc3)nc(SC(C)C(=O)O)c2C#N)cc1 (stereo not given) | 14.1 µM (active)
63 | C[N+]1(CCCCSc2ccc(O)cc2)CCCCC1 | 7.08 µM (active)
64 | COc1ccc(NC(=O)N2CCCc3cc(C)ccc32)c(OC)c1 | 14.1 µM (active)
65 | CC(C)C1N=C(c2ccc3c(c2)OCO3)CC(c2ccccc2O)N1 (stereo not given) | 12.6 µM (active)
66 | O=C(NC(=C(Cl)Cl)S(=O)(=O)c1ccc(Cl)cc1)c1ccccc1 | inactive

Row | SMILES | Potency
67 | COc1ccccc1OCC(=O)NNc1c2ccccc2nc2ccccc12 | 10 µM (active)
68 | O=C(NC1CCN(Cc2ccccc2)CC1)C1CCN(c2nnc(-n3cccc3)s2)CC1 | 10 µM (active)
69 | CCc1noc(C)c1C(=O)NC1CC(C)(C)Cc2c1cnn2-c1ccccc1 (stereo not given) | 15.8 µM (active)
70 | CCNc1nc(NCC)n2c(SCC(=O)Nc3ccccc3F)nnc2n1 | 12.6 µM (active)
71 | Cc1sc2nc(C3CC3)nc(SCC(=O)N3c4ccccc4CC3C)c2c1C (stereo not given) | 14.1 µM (active)
72 | Cc1cc([N+](=O)[O-])ccc1NC(=O)CSc1nncn1-c1cccnc1 | inactive
73 | Cc1ccc(-n2nc3c(=O)n(CCCC(=O)NCc4ccco4)nc(C)c3c2C)cc1 | 6.31 µM (active)
74 | O=C(/C=C/c1ccccc1Cl)c1ccccc(=O)c1O | 10 µM (active)
75 | C/C(=N\NC(=S)NCC(C)(C)C)c1cc(F)cc(F)c1O | 11.2 µM (active)
76 | Cc1ccc(C(=O)N/C(=C\c2ccc(-c3ccc(Cl)cc3)o2)C(=O)NCCCN(C)C)cc1 | 3.98 µM (active)
77 | Cc1ccc(NC(=O)COc2ccccc2C#N)cc1S(=O)(=O)N1CCCCCC1 | 14.1 µM (active)
78 | COc1ccc(OC)c(-c2nc(C(=O)NC3CCN(Cc4ccccc4)CC3)cc3c2[nH]c2ccccc23)c1 | 4.47 µM (active)
79 | Cc1ccc(C)c(-c2cc(C(=O)Nc3nccs3)c3ccccc3n2)c1 | 4.47 µM (active)
80 | Cc1cc(OCC(=O)N2CCCC2)cc(C)c1Cl | inactive
81 | COc1ccccc1CNC(=O)c1ccc2c(=O)n3c(nc2c1)CCCCC3 | 11.2 µM (active)
82 | COc1cccc(N/C(SCc2cccc([N+](=O)[O-])c2)=C(/C#N)C(N)=O)c1 | inactive
83 | COc1cccc2sc(NNC(=O)c3nc4ccccc4s3)nc12 | 15.8 µM (active)
84 | COc1cccc(NC(=O)c2ccc3c(c2)C(=O)N(CC2CCCO2)C3=O)c1 (stereo not given) | inactive
85 | CCCc1cc(NCCCN2CCOCC2)n2c(nc3ccccc32)c1C#N | 8.91 µM (active)
